# Bioassay records: PubChem BioAssay, The Scripps Research Institute Molecular Screening Center
# TEAD-YAP inh: TEAD-YAP interaction inhibition, primary screen, TEAD-YAP interaction inhibitor project, luminescence, HEK-TIYL cells. TEAD-Gal4/YAP UAS-luciferase luminescence. inhibition, % at 9.12 µM. actives 1.4% (n = 640,000); in the data active means inhibition above about 32%;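 further: 0% = median of test compound wells and 100% = reference inhibitor wells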
# MITF inh: MITF inhibitors, primary screen, biochemical, AlphaScreen, human. AlphaScreen MITF homodimerization, bead proximity signal. AID 1259374, 2018. inhibition, % at 2.6 µM. Microphthalmia-associated transcription factor (Homo sapiens), O75030. actives 0.91% (n = 650,000); in the data active means inhibition above about 50%;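 further: 0% = vehicle wells with protein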
# Target sequence (O75030 whole entry, looked up): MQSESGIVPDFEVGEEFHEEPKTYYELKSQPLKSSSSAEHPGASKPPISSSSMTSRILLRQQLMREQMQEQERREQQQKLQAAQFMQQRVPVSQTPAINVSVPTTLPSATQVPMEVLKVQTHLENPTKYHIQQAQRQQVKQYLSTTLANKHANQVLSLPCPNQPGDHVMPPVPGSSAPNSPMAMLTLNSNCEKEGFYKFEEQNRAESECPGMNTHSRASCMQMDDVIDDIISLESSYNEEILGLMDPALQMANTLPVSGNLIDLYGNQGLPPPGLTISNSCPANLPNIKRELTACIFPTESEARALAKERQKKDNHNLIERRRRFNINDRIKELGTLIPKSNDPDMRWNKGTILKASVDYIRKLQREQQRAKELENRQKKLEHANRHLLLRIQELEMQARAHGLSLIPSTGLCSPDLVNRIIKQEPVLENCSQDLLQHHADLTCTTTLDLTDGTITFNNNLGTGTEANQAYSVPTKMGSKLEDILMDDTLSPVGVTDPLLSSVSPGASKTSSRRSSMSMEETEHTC
# GPR151 ag: activators of human GPR151, primary screen, cell-based, PathHunter beta-arrestin, luminescence | G-protein coupled receptor 151 (Homo sapiens), Q8TDV0 | PathHunter beta-arrestin GPR151 cells | activation, % at 11.2 µM | actives 1% (n = 650,000); in the data active means activation above about 4.9%;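 further: 0% = median of compound wells and 100% = cells with positive control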
# FBW7 activator: FBW7 E3 ligase activators, primary screen, biochemical, AlphaScreen, human; F-box/WD repeat-containing protein 7 (Homo sapiens), Q969H0; AlphaScreen FBW7–phospho-cyclin E peptide binding, activator screen; normalized activity (activation), % at 26.1 µM; actives 0.13% (n = 650,000); in the data active means normalized activity above about 1.9%;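 further: purified mutant Fbw7 with reduced substrate affinity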
# MITF inh conf: MITF inhibitors, retest of hits, confirmation, biochemical, AlphaScreen, triplicate; inhibition, % at 2.6 µM; shares compounds with MITF inh; AlphaScreen MITF homodimerization, biotin/His-MITF beads; AID 1259372, 2018; actives 16% (n = 4,700);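 active means inhibition above a cutoff derived from the DMSO control wells, cut at about 28% in these data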;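 further: 0% = MITF dimer wells with DMSO only; inhibitors lower the bead chemiluminescence by keeping MITF from dimerizing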
# AlphaScreen DR: AlphaScreen optical interference compounds, dose response, counter-screen, biochemical, HTS; AlphaScreen optical interference counterscreen, cell-free; actives 6% (n = 480); shares compounds with MITF inh; IC50, µM; AID 1259373, 2018; call rule not given here
# AlphaScreen intf2: AlphaScreen optical interference compounds, counter-screen for MITF inhibitor project, biochemical, triplicate; shares compounds with MITF inh; LysRS AlphaScreen counterscreen, signal interference; inhibition, % at 2.6 µM; actives 7.6% (n = 4,700); AID 1259376, 2018;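 active means inhibition above a cutoff derived from the DMSO control wells, cut at about 30% in these data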
# * hit, by the source's call; · = no result shown; ! = repeats disagree. Hits are enriched below; roughly 3.5% of the tested compounds scored in any of these assays.
SMILES,TEAD-YAP inh,MITF inh,GPR151 ag,FBW7 activator,MITF inh conf,AlphaScreen intf2,others
CC1=NN(c2cccc(Cl)c2)C(=O)/C1=C\c1ccc(O)cc1,24.6,1.2,-2.5,0.3,·,·,
CCN1CCN(CCOc2ccc(C)cc2C)CC1,3.6,78.0*,0.1,-0.2,-6.3,-1.9,
c1cncc(-c2cc(NCCCn3ccnc3)nc(-c3cccnc3)n2)c1,7.9,65.3*,1.6,-0.8,28.5*,38.9*,
COc1ccccc1C1(O)CC2CCC(C1)N2C(=O)c1cccnc1 (stereo not given),10.1,73.0*,-0.5,0.0,7.8,16.3,
COc1ccc(OC)c(CN2CCC(N3CCN(CCO)CC3)CC2)c1,1.0,81.1*,-1.0,0.3,-4.9,3.6,
COc1cccc(C(=O)N2CCC(N3CC(C)CC(C)C3)CC2)c1 (stereo not given),0.8,60.8*,0.8,0.1,0.9,2.7,
CC1=C/C(=N\N=C2\NC(=O)C(CC(=O)Nc3ccc(C(=O)O)cc3)S2)CC(C)(C)C1 (stereo not given),-2.0,67.9*,-1.6,-0.1,72.1*,12.9,AlphaScreen DR=>6.48
CS(=O)(=O)c1ccc2nc(NC(=O)/C=C/c3cccc([N+](=O)[O-])c3)sc2c1,1.4,79.8*,0.8,0.1,-9.1,-6.0,
COC(=O)c1c(NC(=O)CN2CC(C)OC(C)C2)sc2c1CCC2 (stereo not given),7.7,-4.0,1.2,-0.1,·,·,
CC(C)(c1ccccc1)c1ccc(OCCCN2CCNCC2)cc1,5.5,58.1*,0.2,-0.4,-4.9,2.6,
COc1cc(OC)cc(C(=O)N2CCN(Cc3ccncc3)CC2)c1,9.2,83.7*,0.7,-0.4,3.5,4.0,
COc1cc(CN2CCN(Cc3cccnc3)CC2)cc(OC)c1O,0.6,65.7*,-1.7,0.1,4.3,6.8,
O=C(Nc1ccnc(-c2cccnc2)n1)c1cc(C(F)(F)F)cc(C(F)(F)F)c1,10.2,11.9,-0.5,0.0,·,·,
COc1ccc(-c2cc3c(=O)n(CC(=O)N4CCOCC4)ncn3n2)cc1,-0.7,11.8,3.3,0.0,·,·,
N#Cc1cccc(NC(=O)CSc2nncs2)c1,-14.2,52.7*,-0.6,-0.1,5.6,11.0,
Cc1ccc2nc(-c3ccc(NC(=O)c4ccc(I)cc4)cc3)oc2c1,-1.5,-13.2,-2.2,0.0,·,·,
C=C1c2cccc(O)c2C(O)=C2C(=O)[C@]3(O)C(O)=C(C(N)=O)C(=O)[C@@H](N(C)C)[C@@H]3[C@@H](O)[C@H]12,-7.3,54.0*,0.0,-0.5,40.8*!,6.2,AlphaScreen DR=>6.48
CC(C)Cn1cc(C(=O)N2CCN(C)CC2)c2c3ccccc3n(C)c2c1=O,12.7,5.6,1.8,0.0,·,·,
O=C(Nc1ccc([N+](=O)[O-])cc1Cl)c1cc2ncc(Br)cn2n1,-3.7,5.8,-0.8,-0.1,·,·,
COc1cccc(CN2CCN(Cc3ccco3)CC2)c1,-8.8,76.1*,-1.2,-0.2,14.0,20.0,
CN1CCN(CCOCCOc2cccc(Cl)c2Cl)CC1,-5.4,50.8*,-0.6,0.1,5.5,14.0,
CC(=O)c1ccc(-n2c(-c3cc(-c4ccco4)[nH]n3)n[nH]c2=S)cc1,-8.3,61.1*,1.0,-0.2,22.5,37.2*,
CCOC(=O)N1CCN(C(=S)Nc2ccc(OCC)cc2)CC1,1.8,101.8*,-0.8,0.0,64.1*,-6.2,AlphaScreen DR=>6.48
O=C1CCCCC1CNc1cccc(C(F)(F)F)c1 (stereo not given),4.2,74.2*,-1.0,0.0,3.8,17.5,
CCn1c(=O)cc(SCC(=O)N2CCN(c3cc(C)ccc3C)CC2)c2ccccc21,-3.1,-15.0,-0.9,-0.2,·,·,
SMILES,TEAD-YAP inh,MITF inh,GPR151 ag,FBW7 activator,MITF inh conf,AlphaScreen intf2,others
O=c1[nH]c(=O)c2nc3cc([N+](=O)[O-])ccc3nc2[nH]1,0.9,0.7,-2.3,0.6,·,·,
N#Cc1ccc(NC(=O)CSc2ccc(Br)cc2)cc1,-8.4,-14.7,0.6,0.0,·,·,
CCOC(=O)Cn1cc(C=O)c2ccccc21,-1.9,-0.9,0.1,0.8,·,·,
c1ccc(COc2ccc(OCCCn3ccnc3)cc2)cc1,54.2*,78.7*,-6.1,0.0,6.1,18.4,
CCOC(=O)c1ccc(NC(=S)N2CCN(C(=O)OCC)CC2)cc1,-6.7,6.2,0.1,-0.1,·,·,
CCc1ccc(CN2CCN(C(=O)c3ccccc3)CC2)cc1,-10.2,23.9,-0.3,-0.1,·,·,
Cc1noc(C)c1COC(=O)Cc1coc2cc3c(cc12)CCC3,1.7,-9.1,3.4,-0.1,·,·,
Cc1ccccc1CN1CCN(C2CCCC(C)C2)CC1 (stereo not given),-6.2,76.4*,-1.2,0.1,-15.0,3.5,
Cc1cccn2cc(CN3CCCc4ccccc43)nc12,4.6,55.3*,1.9,-0.1,7.5,18.3,
COc1cc(/C=C2/C(=N)N3N=C(C(F)(F)F)SC3=NC2=O)ccc1OC(=O)c1cccs1,10.1,0.0,-0.5,-0.1,·,·,
O=C(CNC(c1ccccc1)c1ccccc1)NNC(=O)c1ccccc1Br,0.8,62.8*,0.2,0.0,9.2,17.2,
CC(=O)N1CCN(Cc2ccc3c(c2)CN(C(=O)Cc2cccc(F)c2)CCO3)CC1,6.7,-3.4,2.6,-0.1,·,·,
CC(=O)Nc1ccccc1OCC(=O)Nc1ccccc1-c1ccccc1,7.5,4.4,1.2,0.1,·,·,
CCSc1ccc(-c2ccccn2)nn1,-38.5,82.4*,-3.3,-0.2,76.1*,96.5*,
CN1CCC(N(C)CC(=O)Nc2ccc3c(c2)OC(F)(F)O3)CC1,9.1,57.5*,1.3,-0.3,-6.9,0.3,
O=[N+]([O-])c1ccc(CN2CCN(c3ccccc3F)CC2)s1,-7.1,53.0*,0.9,-0.1,5.8,9.9,
COc1ccc(C(=O)N2CCN(Cc3ccccc3[N+](=O)[O-])CC2)cc1,7.5,53.9*,-1.4,0.3,-2.5,-7.1,
CCC1CCCCN1C(=O)Cn1nc([N+](=O)[O-])cc1C (stereo not given),5.7,90.9*,-0.1,1.7,2.0,0.8,
Cc1cccc(NC(=O)NCCNc2cc(N(C)C)nc(C)n2)c1,0.3,-2.2,1.1,0.7,·,·,
Cc1cc(C)c(S(=O)(=O)N2CCN(C)CC2)cc1C,10.5,5.3,-0.1,-0.1,·,·,
O=C(NCc1ccccc1)N1CCN2C(=O)[C@H]3CCCN3C(=O)[C@H]2C1,11.2,76.3*,-0.7,-0.2,68.5*,-10.7,AlphaScreen DR=>6.48
CCOc1ccc2nc(NC3=NC(C)(C)CC(C)=N3)nc(C)c2c1,27.9,-0.9,-0.7,-0.1,·,·,
Cc1ccc(NC(=O)CSCC(=O)NCCc2ccccn2)c(C)c1,6.5,0.8,-0.9,0.4,·,·,
COc1ccccc1CNCc1cc(Br)ccc1OC,-2.3,69.7*,-1.0,-0.3,-10.6,-4.7,
COc1ccc(/C(C)=N/NC(=O)c2ccccc2)cc1OC,-51.9,-5.0,0.6,0.0,·,·,
O=C(c1cc(F)cc(F)c1)N1CC[C@@H](c2ccccc2)[C@H](O)C1,-3.2,53.2*,-0.6,0.0,-2.5,6.9,
CCOc1ccc(-n2nc3ccc(NC(=O)c4ccccc4F)cc3n2)cc1,2.6,31.1,1.6,0.6,·,·,
